# TMEM16A act – activates or potentiates the mouse TMEM16A chloride channel | Q8BHY3 | HEK293 TMEM16A/YFP-H148Q/I152L, iodide quench fluorescence; hits give low values | B-score at 10 µM | actives 0.3% (n = 340,000) | AID 623877;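 active means fluorescence-ratio B-score plate-corrected deviation score at least 3 library SD below zero, with starting fluorescence score within 5 deviations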;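 further: channel opened by trigger with iodide after compound preincubation; score built on the fluorescence ratio of max minus min over baseline; more negative score means more quench and so TMEM16A activation or potentiation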
# CHT allo act – allosterically activates the human high affinity choline transporter; CHT-expressing cells, membrane potential dye, choline EC20; hits give high values; LV-AA mutant CHT in HEK293 cells; B-score at 10 µM; actives 0.49% (n = 310,000); AID 488977;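 active means initial fluorescence not abnormally high and integrated response B-score, plate-corrected, over 3 SD above library mean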
# Target sequence (Q9GZV3 whole entry, looked up): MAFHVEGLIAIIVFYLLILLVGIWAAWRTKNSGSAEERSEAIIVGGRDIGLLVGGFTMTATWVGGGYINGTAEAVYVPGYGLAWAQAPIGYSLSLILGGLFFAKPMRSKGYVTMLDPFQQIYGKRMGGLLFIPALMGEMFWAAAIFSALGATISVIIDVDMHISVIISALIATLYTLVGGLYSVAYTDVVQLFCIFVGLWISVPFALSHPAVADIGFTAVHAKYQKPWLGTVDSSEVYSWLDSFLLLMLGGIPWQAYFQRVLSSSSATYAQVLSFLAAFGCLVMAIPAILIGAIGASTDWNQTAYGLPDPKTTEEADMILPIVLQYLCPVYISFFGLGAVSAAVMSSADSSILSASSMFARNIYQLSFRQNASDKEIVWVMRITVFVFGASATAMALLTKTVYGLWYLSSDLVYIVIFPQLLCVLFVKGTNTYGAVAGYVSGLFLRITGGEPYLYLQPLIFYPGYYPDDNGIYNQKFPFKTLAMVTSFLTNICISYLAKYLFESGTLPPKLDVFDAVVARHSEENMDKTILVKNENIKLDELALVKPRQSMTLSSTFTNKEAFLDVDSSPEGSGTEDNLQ
# ANO1 block – blocks the mouse calcium-activated chloride channel TMEM16A; Q8BHY3; HEK293 TMEM16A/YFP iodide influx fluorescence, ionomycin; normalized B-score (activity score, 25-100; higher = stronger inhibition) at 10 µM; actives 1.2% (n = 310,000); AID 588511;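 active means ratio plate-corrected score three or more library SD toward inhibition, starting fluorescence score within five deviations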;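 further: score derived from kinetic fluorescence span divided by baseline fluorescence per well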
# CHT block – inhibitors of human choline transporter CHT; Q9GZV3; CHT-expressing cells, membrane potential dye, choline response; hits give low values; B-score at 10 µM; actives 0.86% (n = 310,000); AID 488975;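 active means B-score over 3 SD under the library average, and starting fluorescence ratio not unusually high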;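 further: choline stimulus applied at its EC90 after an EC20 pre-addition; B-score computed on integrated fluorescence ratio after choline addition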
# CHT act confirm – human CHT activation, confirmatory screen. shares compounds with CHT allo act. CHT-expressing cells, membrane potential dye fluorescence (FDSS); % of choline EC20–EC90 response window; HEK293 expressing CHT LV-AA mutant; choline added at its EC20. activation, % at 10 µM. actives 91% (n = 2,500). AID 504833;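 active means primary screen active, with duplicate mean activation above negative control mean plus 3 SD, cut at about 11% in these data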
# HEK293 MP dye – counter-screen for CHT activators: effect in parental HEK293 cells. shares compounds with CHT allo act. membrane potential dye fluorescence (FDSS); measured after EC20 choline addition. ratio readout change at 10 µM, hits read low. actives 62% (n = 2,500);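 active means duplicate-averaged ratio beyond 3 SD from buffer wells, up or down, though filed actives are nearly all decreases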
# Starred values were filed as active, the others as inactive; i = inactive; . = no result given. This is a sample that favours compounds with a hit; in the whole collection about 2.4% have one here.
SMILES,TMEM16A act,CHT allo act,ANO1 block,CHT block,CHT act confirm,HEK293 MP dye
CC[n+]1c(/C=C/Nc2ccccc2)oc2ccc(OC)cc21,i,i,i,i,.,.
CN(C)CCNS(=O)(=O)c1ccc2c3c(cccc13)C(=O)N2,i,6.51*,i,i,74.2*,-85.7*
C=CC[C@H](CC(=O)N(CCO)Cc1ccccc1)C(=O)NCCOC(=O)[C@@H](CC=C)CC(=O)OC(C)(C)C,i,.,.,.,.,.
Cc1cc(Nc2ccccc2O)c2ccccc2n1,i,6.66*,i,i,39.1*,-37.4*
CN1CCCCc2c1nc1ccccc1c2N (tested in a mixture with another compound),i,8.57*,i,i,22.7*,-48.5*
Nc1cc(C(=O)OCC(=O)NNC(=O)c2ccccc2F)ccc1Cl,i,.,.,.,.,.
CCN1C(=O)c2cccc3c(S(=O)(=O)NCCCN4CCOCC4)ccc1c23,i,6.96*,i,i,59.5*,-53.8*
COc1cc(C2NC(=O)C(C#N)=C(S)N2c2ccccc2)ccc1OC(C)C (configuration not stated),i,i,i,i,.,.
O=C(NCc1cccnc1)C1CCN(S(=O)(=O)c2cccc(C(F)(F)F)c2)CC1,i,.,.,.,.,.
CN(C)CCNC(=O)c1onc(CSc2ccc(F)cc2)c1C(=O)NCCN(C)C,i,6.7*,i,i,17.5*,-20.5*
COCCn1nnnc1C(c1ccccn1)N1CCN(c2cc(Cl)ccc2C)CC1 (configuration not stated),i,7.9*,i,i,15.1*,i
CCc1ccccc1NC(=O)c1ccc(-c2csc(C)n2)cc1,i,i,i,i,6.5,i
COc1cccc(C(=O)NCC(c2cccs2)N2CCc3ccccc32)c1 (configuration not stated),i,6.36*,i,i,25.0*,i
COC(=O)c1ccc(N2CCN(C)CC2)c(NC(=O)c2cccnc2)c1,i,10.3*,i,i,51.8*,-101*
CCCCN(CC)CCNC(=S)Nc1ccc2nc(N3CCN(C)CC3)cc(C)c2c1,i,i,i,i,34.8*,i
Cc1nc(N2CCOCC2)c2oc3ccccc3c2n1,i,i,i,i,.,.
COc1ccc(-n2c(-c3ccc(F)cc3)cnc2SCC(=O)NCc2ccco2)cc1,i,i,i,i,33.2*,i
O=C(NCC1CCCO1)c1cc2cc(F)ccc2[nH]1 (configuration not stated),i,i,i,i,.,.
N=c1c2c3c(sc2nc2n1CCC2)CCCC3,i,i,i,i,47.8*,-40*
Cc1cccc(N=Cc2[nH]c3ccc(Br)c(Cl)c3c2O)c1,i,i,i,i,11.9*,i
O=C(CSc1ncn[nH]1)c1ccc(OC(F)F)cc1,i,7.24*,i,i,1.1,i
Cn1ncc(C#N)c1/N=C/N(Cc1ccccc1)Cc1ccccc1,i,15.7*,i,i,45.9*,i
COc1ccc(Cn2nnnc2C(c2ccccn2)N2CCN(c3cc(Cl)ccc3C)CC2)cc1 (configuration not stated),i,i,i,i,.,.
CCn1c(C)[n+](CCOC(C)=O)c2cc(Cl)c(Cl)cc21,i,i,i,i,.,.
c1ccc(CCn2nnnc2CN2CCCc3ccccc32)cc1,i,7.32*,i,i,8.2,i
SMILES,TMEM16A act,CHT allo act,ANO1 block,CHT block,CHT act confirm,HEK293 MP dye
Cc1ccc(C)c(N2CC(C(=O)OCC(=O)Nc3cc(C)on3)CC2=O)c1 (configuration not stated),i,i,i,i,.,.
Cc1ccccc1Nc1nc(N)c2ccccc2n1,i,6.82*,i,i,11.0*,-44.2*
COc1cccc(C(c2nnnn2Cc2ccco2)N2CCN(c3cccc(C)c3C)CC2)c1OC (configuration not stated),i,7.08*,i,i,19.9*,i
COc1ccc(C(=O)CC(c2ccccc2)C2CCCCC2=O)cc1 (configuration not stated),i,i,i,i,.,.
CC1Cc2cc(S(=O)(=O)N3CCN(c4ccccc4F)CC3)ccc2N1C(=O)C1CC1 (configuration not stated),i,7.53*,i,i,20.0*,i
O=C1c2cnc3ncnn3c2CC2c3ccccc3CCN12 (configuration not stated),i,i,i,i,21.2*,-27*
CCN(CC(=O)Nc1c(F)cccc1F)C(=O)Cc1ccc(OC)c(S(=O)(=O)N2CCOCC2)c1,i,i,i,i,.,.
CN(C)C(=O)N1CCC(C(=O)NCc2ccc3c(c2)OCO3)CC1,i,i,i,i,.,.
O=C(O)c1ccc(/C=N/NC(=O)C2CC2(c2ccccc2)c2ccccc2)cc1 (configuration not stated),.,i,i,i,.,.
CCn1cc(C(=O)OCC(=O)N2C(C)CCCC2C)c(=O)c2ccc(C)nc21 (configuration not stated),i,i,i,i,38.7*,-28.8*
CCCCCc1c2c(cc(O)c1C(=O)O)OC(=O)c1cc(C(=O)CCCC)c(OC)cc1O2,i,.,.,.,.,.
CC(C)Nc1ccc(C(CC(N)=O)NC(=O)c2ccc(Br)cc2)cc1[N+](=O)[O-] (configuration not stated),i,i,i,i,.,.
CC1CCCN(c2c3c(nc4ccccc24)CCCC3)C1 (configuration not stated),i,i,i,i,20.2*,i
O=C(c1cccc(Cl)c1)N1CCC(=O)N(C(COCc2ccccc2)Cc2ccccc2)CC1 (configuration not stated),i,6.34*,i,i,28.6*,i
CCc1cc(C(=O)NNC(=S)NC2CCCCC2)cs1,i,i,i,i,.,.
COc1ccc(/C=N/Nc2nncc3ccccc23)c(OC)c1,i,i,i,i,.,.
CCOC(=O)N1CCN(c2c(NCc3ccc(F)cc3)c(=O)c2=O)CC1,i,i,i,i,3.9,i
Cc1ccc(C(=O)Nc2cccc(C(F)(F)F)c2)cc1NC(=O)c1nccnc1N,i,i,i,i,.,.
O=C(COc1cccc2cccnc12)N/N=C1\SCC(=O)N1Cc1ccco1,i,7.17*,i,i,66.0*,-55.3*
Cn1c(=O)c(=O)n(C)c2cc([N+](=O)[O-])c(N3CCOCC3)cc21,i,6.54*,i,i,65.7*,-61.4*
CC1(C)OC(C)(C)/C(=C/Nc2ccccc2)C1=O,i,i,i,i,.,.
O=C(COc1cccc2cccnc12)N/N=C1\SCC(=O)N1CCc1ccccc1,i,i,i,i,.,.
O=C1C(NS(=O)(=O)c2cccs2)=C(N2CCOCC2)C(=O)c2ccccc21,i,7.17*,i,i,40.8*,-40.5*

# Assay outcomes (PubChem)
